Vaccinia Venus: qHTS for Stage-Specific Inhibitors of Vaccinia Orthopoxvirus: Venus Reporter Primary qHTS; Vaccinia virus Venus reporter expression, fluorescence; Potency, µM (top dose mostly 36.5 µM), hits mostly inhibitors; hit rate 0.46% among 330,000; calls by dose curve; tested in A549 cells; also: nearly all actives have a fitted effect of over 30% in size
LASV entry inh: qHTS for Inhibitors of binding or entry into cells for Lassa Virus; hit rate 1.2% among 300,000; Lassa virus pseudotype entry inhibition, cell reporter; AID 540256, 2011; Potency, µM (doses to about 37.9 µM), hits mostly inhibitors; calls by dose curve; tested in HEK293 cells; also: nearly all actives have a fitted effect of over 50% in size
VACV mCherry inh: qHTS for Stage-Specific Inhibitors of Vaccinia Orthopoxvirus: mCherry Reporter Primary qHTS | Vaccinia virus mCherry reporter infection, fluorescence | hit rate 0.63% among 310,000 | Potency, µM (titrated, usually from 36.5 µM), usual class: inhibitors; calls by dose curve; tested in A549 cells; also: nearly all actives have a fitted effect of over 35% in size
HCV inh: qHTS Assay for Inhibitors of Hepatitis C Virus (HCV); Potency, µM (doses to about 41.8 µM), hits mostly inhibitors; hit rate 3.4% among 340,000; Huh7.5.1 HCVcc-Cre infection, luciferase reporter, 44 h; active = well fitted inhibition curve with a large enough effect; inconclusive = small, poorly fitted or top-dose-only effect, or another doubt; inactive = no such curve, though single readings can be large or run the other way
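1,000 cells/well; 4 h culture; + compound; + HCVcc-Cre (~0.5 moi); 44 h; luciferase substrate, RT 15 min; read 15 sec.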
Marburg entry inh: qHTS for inhibitors of binding or entry into cells for Marburg Virus; Marburg virus pseudotyped entry inhibition, cell reporter; Potency, µM (highest dose often 37.8 µM), most hits filed as inhibitors; hit rate 1.8% among 300,000; AID 540276, 2011; calls by dose curve; tested in HEK293 cells
Numbers stand for hits; [ ] = another dose, or the depositor's remark. Shown are actives, neighbours in structure and some others; about 4.6% of the full set was active somewhere.

Screening COc1cccc2cc(C(=O)N3CC(C)OC(C)C3)c(=O)oc12 (configuration not stated) returned HCV inh inactive.
For Cc1cc(C)c(S(=O)(=O)N2CCC3(CC2)OCCN3S(=O)(=O)c2cccs2)c(C)c1 the results were Vaccinia Venus inactive, LASV entry inh inactive, VACV mCherry inh inactive, HCV inh 11µM and Marburg entry inh inconclusive.
Screening CC(C)Sc1nc2c(c(=O)[nH]c(=O)n2C)n1Cc1ccc(Cl)cc1 returned Vaccinia Venus inactive, LASV entry inh inconclusive, HCV inh inconclusive and Marburg entry inh inactive.
COc1ccc(Nc2nc(Nc3ccc(OC)cc3OC)nc(N3CCN(C)CC3)n2)c(OC)c1 was read as Vaccinia Venus inactive, LASV entry inh inconclusive, VACV mCherry inh inactive, HCV inh 1µM and Marburg entry inh inconclusive.
`Cn1c(/C=C/c2ccc(Br)cc2)c([N+](=O)[O-])c(=O)n(C)c1=O` gave Vaccinia Venus inconclusive, LASV entry inh inconclusive, VACV mCherry inh 12.6µM, HCV inh inconclusive and Marburg entry inh inconclusive.
`O=[N+]([O-])c1ccc(/C=N/Nc2nc(N3CCCCC3)nc(N3CCCCC3)n2)cc1` gave Vaccinia Venus inactive, VACV mCherry inh inactive and HCV inh inconclusive.
COc1cccc(CN(C)C(=O)c2cccc(S(=O)(=O)N3CCN(c4ccccc4)CC3)c2)c1OC was read as HCV inh 7.1µM and Marburg entry inh inactive.
`COc1cccc(N2CCN(C(=O)C3CCN(S(=O)(=O)c4ccc5c(c4)CC(C)N5C(C)=O)CC3)CC2)c1` (configuration not stated) gave HCV inh 11µM.
For CCOc1cccc(-c2c(C(=O)N/N=C(\C)c3ccccn3)nnn2-c2nonc2N)c1 the results were HCV inh 11µM.
For Cc1ccccc1NC(=O)CN1C(=O)N/C(=C/c2cccn2-c2cccc(C(=O)O)c2)C1=O the results were Marburg entry inh inactive.
For COC(=O)CC=C[C@@H](C)[C@@H](C=NOC[C@@H](O)[C@H]1O[C@@H]2OC(C)(C)O[C@H]2[C@@H]1O)OC the results were LASV entry inh inconclusive and Marburg entry inh inactive.
CCN(CC)S(=O)(=O)c1ccc(Cl)c(NC(=O)COC(=O)c2cccn2C)c1 was read as Vaccinia Venus inactive, LASV entry inh inactive, VACV mCherry inh inconclusive, HCV inh 5.6µM and Marburg entry inh inconclusive.
Screening CCN(CC)c1ncnc2scc(C3COc4ccccc4O3)c12 (configuration not stated) returned Vaccinia Venus inactive, LASV entry inh inconclusive, VACV mCherry inh inactive, HCV inh 11.2µM and Marburg entry inh inactive.
`CC(=O)N1c2ccc(S(=O)(=O)N3CCC(C(=O)N4CCN(c5ccc(Cl)cc5)CC4)CC3)cc2CC1C` (configuration not stated) gave HCV inh 10µM.
For Nc1ncnc2c1nc(Sc1ccc(Cl)cc1)n2[C@H]1OC2COP(=O)(O)O[C@H]2[C@@H]1O (some centres not stated) the results were Vaccinia Venus inactive and VACV mCherry inh inactive.
Screening Cn1ccc(C(=O)OCC(=O)Nc2ccccc2Cl)n1 returned Vaccinia Venus inactive, LASV entry inh inactive, VACV mCherry inh inconclusive, HCV inh 3.2µM and Marburg entry inh inactive.
`CCN1CCN(Cc2c(O)ccc3oc(C)c(C(=O)Nc4ccc(OC)cc4)c23)CC1` gave Vaccinia Venus inactive, LASV entry inh inactive, VACV mCherry inh inactive and Marburg entry inh inactive.
`CC1=C(c2ccc(Cl)cc2)S(=O)(=O)NC1=NCCCN1CCN(c2cc(C)ccc2C)CC1` gave Vaccinia Venus 11µM, LASV entry inh inactive, VACV mCherry inh 10µM and Marburg entry inh inactive.
`O=C(Nc1cccc(N2CCC(NCc3cnn(-c4cccc(F)c4)c3)CC2)c1)c1ccncc1` gave Vaccinia Venus inactive and VACV mCherry inh inactive.
`CN(CC(=O)Nc1ccc(F)cc1)C(=O)c1cccc(S(=O)(=O)N2CCN(c3ccccc3)CC2)c1` gave Vaccinia Venus inactive, LASV entry inh inactive, VACV mCherry inh inactive, HCV inh inactive and Marburg entry inh inconclusive.
For O=C(C1=C(O)C(=O)N(CCCN2CCOCC2)[C@H]1c1ccccn1)c1cc2ccccc2o1 the results were Marburg entry inh inactive.
COc1ccc(NC(=O)N2CCN(c3nc(-c4cccc(OC)c4)cs3)CC2)cc1 was read as LASV entry inh inconclusive, HCV inh 6.31µM and Marburg entry inh 23.1µM.
Screening CSc1ccc(C2c3c(oc4cc(C)cc(C)c4c3=O)C(=O)N2CCO)cc1 (configuration not stated) returned Vaccinia Venus inactive, LASV entry inh inactive, VACV mCherry inh inactive and Marburg entry inh inconclusive.
Screening COc1ccccc1NC(C)C(=O)c1c(C)[nH]c2ccccc12 (configuration not stated) returned Vaccinia Venus inactive and VACV mCherry inh inactive.
